In the library only some 0.4% were active in any assay of this set; here they are far more common.
FMDV FLuc: shows antiviral activity against foot and mouth disease virus | FMDV antiviral cell assay, firefly luciferase signal | Potency, µM (top dose mostly 57.5 µM), for the others: at the highest dose activity change, negative = inhibition, hits mostly inhibitors | actives 0.23% (n = 120,000) | AID 1745856; further: nearly all actives have a fitted effect of over 60% in size
FMDV Renilla: antivirals against foot and mouth disease virus replicon | FMDV replicon cells, Renilla luciferase signal | Potency, µM (highest dose often 57.5 µM), for inactives: top-dose activity change, negative = inhibition, hits mostly inhibitors | actives 0.32% (n = 120,000) | AID 1745857; further: nearly all actives have a fitted effect of over 55% in size
* hit, by the source's call; u = inconclusive; [ ] = remark or other dose. The call rests on the fitted dose curve. On the % scale 0 is the no-effect control and ±100 the full control effect; potency means the concentration at half of the fitted maximal effect.

SMILES | FMDV FLuc | FMDV Renilla
CCCCN(Cc1ccccc1)c1ccc(NS(=O)(=O)c2ccccc2Cl)cc1C(=O)O | 7% | 80%
O=C(Cc1ccsc1)N1CCC(c2nc3c(nnn3Cc3cccc(Cl)c3)c(=O)[nH]2)CC1 | -7% | -1%
CCc1ccccc1NC(=O)c1ncoc1-c1ccc(OC)c(OC)c1 | 12% | -1%
CCn1c(COc2ccccc2Cl)nnc1SCc1cc(=O)c2cc(C(N)=O)ccc2[nH]1 | -6% | -1%
O=C(Nc1cccc(Br)c1)Nc1ccc2c(c1)N(C(=O)c1ccccc1)CC2 | u | 14µM*
O=C1CCCN1C(=O)CSc1nc(Nc2ccccc2)c2ccccc2n1 | 14% | 20%
C=CCn1c(NCCCOC)nc2c1c(=O)n(C)c(=O)n2C | 2% | 4%
Cc1cccc(-n2nnnc2S(C)(=O)=O)c1 | 28µM* | u
Cn1c(=O)c2c(ncn2CC(=O)OCc2cccc3ccccc23)n(C)c1=O | 9% | -3%
CCOC(=O)C(N/C=C(/C#N)c1cccc(F)c1)C(=O)OCC | 13% | 228%
CCS(=O)(=O)N1CCC(C(=O)N2CCN(c3cc(Cl)ccc3C)CC2)CC1 | -19% | -25%
COc1cccc(CN2CCC(C(O)(c3ccccc3)c3ccccc3)CC2)c1OC | u | 16%[1.06 µM]
C(=Nc1ccccc1)c1ccc(-c2cccs2)s1 | u | 8.9µM*
CC1OC(OC2CCC3(C=O)[C@H]4CCC5(C)C(C6=CC(=O)OC6)CCC5(O)[C@@H]4CCC3(O)C2)CC(O)C1O (stereo not given in full) | u | 0.28µM*
Cc1cc(NC(=S)NCCc2ccccc2)ccc1Br | 123% | 112%
CCCCc1ccc(NC(=O)c2ccc3c(c2)CCN3S(=O)(=O)CC)cc1 | 8.9µM* | 25µM*
COc1ccc(NC(=O)c2nc(S(=O)(=O)Cc3ccc(C)cc3)ncc2Cl)cc1 | 0% | 14%
N#Cc1ccc(Oc2ccc(Cl)c(Oc3ccc(C#N)c(C#N)c3)c2)cc1C#N | u | 2.5µM*
CCOc1cc(CN(CC(=O)NC(=O)NC)C2CC2)ccc1OC(F)F | -10% | -11%
CC(C)(C)c1ccc(NC(=O)c2cccc(CN3CCCC3=O)c2)cc1 | u | 28µM*
CCCn1c(CN(C)Cc2ccccc2)nc2c1c(=O)n(C)c(=O)n2C | 35µM* | u
CCN1CCC(=O)C(C)C1C (stereo not given) | 3% | 6%
CCc1cccc(OCC(O)Cn2cnc3c2c(=O)n(C)c(=O)n3C)c1 (stereo not given) | -28% | -28%
CCOc1ccc(NC(=O)c2cc(C)nc3ccc(C)cc23)cc1OCC | -7% | 0%
Nc1nccnc1C(=O)NCc1cccnc1Oc1cccc(F)c1 | 5% | 8%
SMILES | FMDV FLuc | FMDV Renilla
O=C(Cc1cccc(F)c1)NCc1ccnc(OCc2ccccc2)c1 | 39% | 6%
CCN1CCN(c2nc3c(c(=O)[nH]c(=O)n3C)n2CCc2ccc(OC)cc2)CC1 | -7% | -14%
Cc1cccc(N2CCN(S(=O)(=O)c3csc(C(N)=O)c3)CC2)c1C | 13µM* | 8.9µM*
Cn1c(=O)c2c(ncn2Cc2cccc(OCC(F)(F)F)c2)n(C)c1=O | 7.1µM* | 4.5µM*
COc1cc(/C=C/C(=O)c2ccccc2C)cc(OC)c1OC(F)F | u | 28µM*
CCOc1ccc2nc(SCC(=O)N(Cc3ccccc3)C3CCS(=O)(=O)C3)[nH]c2c1 (stereo not given) | 2% | 5%
Nc1nccnc1C(=O)NCc1ccnc(OCc2ccccc2)c1 | 22µM* | 10µM*
Cc1cnc(NC(=O)CSc2cc(F)ccc2F)s1 | 0% | 4%
Cc1ccc(CN(C)Cc2cc(=O)oc3ccc(C)cc23)cc1 | 7% | 0%
CCOc1ccccc1Oc1ccc(CNC(=O)c2nccnc2N)cn1 | 16µM* | 14µM*
CCc1cc(=O)oc2c(C)c(OCc3ccccc3)ccc12 | 43% | 18%
Clc1ccc(Cl)c(-c2ccc(CNCC3CCNCC3)o2)c1 | 32µM* | 28µM*
N#Cc1cccc(NS(N)(=O)=O)c1 | 40% | 26%
CC(C)CCC(=O)NCCCNC(=O)c1cccs1 | 8% | 4%
O=C(CN1C(=O)c2ccccc2S1(=O)=O)c1ccc(-c2ccc(Br)cc2)cc1 | 33% | -10%
O=C(O)CSc1c2c(nc3cc(C(=O)NC4CCCCCC4)ccc13)CCCC2 | 17% | -11%
Cn1nc(C(=O)N2CCN(c3ccc(F)cc3)CC2)c2ccccc2c1=O | -5% | 6%
Cc1c(Cl)cccc1-n1cccc1C=O | -1% | 0%
